VDR inhibitor: inhibitors of human vitamin D receptor | P11473 | VDR-SRC2-3 peptide fluorescence polarization, 2 h | Potency, µM, without a hit: max response, negative = inhibition, hits mostly inhibitors | actives 0.93% (n = 400,000) | AID 504847
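Signal is fluorescence polarization, reporting how far test compounds block the interaction of VDR with the SRC2-3 coregulator peptide after a 2 h room-temperature incubation.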
KAT2A inh: inhibitors of human GCN5L2 histone acetyltransferase; AID 504327; actives 0.21% (n = 390,000); GCN5L2 HAT assay, ThioGlo1 CoA-SH fluorescence; Potency, µM (titrated, usually from 58.9 µM), for the others: at the highest dose activity change, negative = inhibition, actives largely listed as inhibitors
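ThioGlo1-coupled HAT assay: 20nM GCN5L2, 70uM acetyl-CoA, 75uM H3(1-25) peptide, pH 7.5. Fluorescence read at 340/540nm at start and after 20 min at room temperature.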
TDP1 block: TDP1 (human) enzyme inhibition. Q9NUW8. actives 0.28% (n = 350,000). AID 485290. recombinant TDP1, AlphaScreen DNA substrate cleavage. Potency, µM (series often up to 130 µM), inactives show at the top dose activity change, negative = inhibition, most hits filed as inhibitors; further: nearly all actives have a fitted effect of over 40% in size
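Here, a 5' biotin and 3' phosphotyrosine-FITC DNA oligonucleotide reports Tdp1 activity: intact substrate bridges AlphaScreen beads, while cleavage leaves a 3' phosphate and drops signal. All incubations at room temperature.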
TDP1 cell CPT: growth inhibition of DT40 Tdp1-/-;hTDP1 cells with camptothecin (screen for TDP1 inhibitors). actives 12% (n = 420,000). chicken DT40 Tdp1-/-;hTDP1 cells + 20 nM CPT, ATP luminescence, 48 h. Potency, µM (series often up to 46.2 µM), for inactives: at the highest dose activity change, negative = growth inhibition, usual class: inhibitors; further: nearly all actives have a fitted effect of over 55% in size
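Chicken DT40 Tdp1-/- cells stably complemented with human TDP1 were seeded at 400 cells/well in medium containing 20 nM camptothecin, exposed to pin-transferred compounds, and grown at 37 °C for at least 48 hr. Viability was read as ATP luminescence.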
DT40 TDP1 no CPT: qHTS for Inhibitors of human tyrosyl-DNA phosphodiesterase 1 (TDP1): qHTS in cells in absence of CPT. DT40 Tdp1-/- hTDP1 cells, no CPT, ATP luminescence, 48 h. Potency, µM (top dose mostly 46.2 µM), inactives show at the top dose activity change, negative = growth inhibition, hits mostly inhibitors. actives 15% (n = 420,000); further: nearly all actives have a fitted effect of over 55% in size
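Camptothecin absent (DMSO only). Human TDP1-complemented DT40 knockout cells, 400 cells/well, 37 °C for minimum 48 hr; ATP measured via CellTiter-Glo, 30 min dark incubation, luminescence.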
PLK1 PBD inh: PLK1 (human) polo-box domain binding inhibition; actives 2.8% (n = 360,000); Potency, µM, without a hit: max response, negative = inhibition, actives largely listed as inhibitors; AID 720504; Plk1 PBD binding of FITC phosphopeptide, fluorescence polarization; further: series mostly up to about 57 µM; nearly all actives have a fitted effect of over 65% in size
Target sequence (P53350 whole entry, looked up, the tested form may be a part): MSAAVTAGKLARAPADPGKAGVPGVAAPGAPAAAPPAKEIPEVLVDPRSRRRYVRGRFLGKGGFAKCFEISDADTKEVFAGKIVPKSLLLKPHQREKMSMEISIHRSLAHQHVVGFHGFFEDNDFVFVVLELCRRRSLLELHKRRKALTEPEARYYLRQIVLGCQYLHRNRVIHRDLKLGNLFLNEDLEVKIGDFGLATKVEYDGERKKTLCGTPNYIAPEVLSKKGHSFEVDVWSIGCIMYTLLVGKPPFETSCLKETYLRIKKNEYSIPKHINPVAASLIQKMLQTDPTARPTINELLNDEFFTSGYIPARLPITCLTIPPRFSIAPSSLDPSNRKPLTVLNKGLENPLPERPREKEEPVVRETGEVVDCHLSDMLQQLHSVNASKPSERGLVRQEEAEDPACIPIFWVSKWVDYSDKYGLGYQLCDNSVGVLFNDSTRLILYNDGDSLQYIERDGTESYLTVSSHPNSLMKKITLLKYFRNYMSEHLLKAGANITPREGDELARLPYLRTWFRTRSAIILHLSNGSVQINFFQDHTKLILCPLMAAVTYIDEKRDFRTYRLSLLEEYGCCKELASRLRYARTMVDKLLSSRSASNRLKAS
* hit, by the source's call; ? = inconclusive; / = not tested or not shown; [ ] = remark or other dose. This is a sample that favours compounds with a hit; in the whole collection about 18% have one here. The call rests on the fitted dose curve; in most records, active means well fitted curve in the direction sought with a large enough effect; inconclusive means small, poorly fitted or top-dose-only effect, or another doubt; inactive means no such curve, though single readings can be large; an effect the other way counts as inactive or inconclusive. On the % scale 0 is the no-effect control and ±100 the full control effect; potency means the concentration at half of the fitted maximal effect.

SMILES	VDR inhibitor	KAT2A inh	TDP1 block	TDP1 cell CPT	DT40 TDP1 no CPT	PLK1 PBD inh
NC(=O)[C@@H]1CCCN1C(=O)CC1(c2cccc(F)c2)CC(=O)N(C2CCCC2)C1=O (some centres undefined)	/	/	/	1%[9.04 µM]	-6%	/
C=C1CCC[C@]2(C)C[C@H]3OC(=O)C(CN4CC(C)OC(C)C4)[C@H]3C[C@@H]12 (some centres undefined)	-1%	15%	/	?	?	0%
NCCC[C@@H](CC(=O)N[C@@H]1CCCC[C@H]1C(=O)N[C@H](CC(=O)N[C@@H](CCC(=O)O)CC(=O)O)Cc1ccccc1)NC(=O)C[C@H](Cc1c[nH]c2ccccc12)NC(=O)[C@@H]1CNCC[C@H]1N	-3%	/	6%	/	/	/
COc1cccc(OCc2nc3ccccc3n2CCOc2ccc(C)cc2)c1	14%	-9%	4%	23µM*	16µM*	/
CCOC(=O)C1=C(C)N(Cc2ccccc2)C(=O)NC1c1ccccc1OS(=O)(=O)c1ccccc1[N+](=O)[O-] (centres undefined)	-2%	/	/	10µM*	9.2µM*	0%
COc1ccc(C2C=C(c3ccc(Cl)cc3)Nc3nc(NC(C)=O)nn32)cc1 (centres undefined)	/	?	8%	/	/	/
CCOc1cc(/C=N/NC(=O)CNc2cccc(C)c2)ccc1OC(=O)c1ccccc1	8%	27%	5%	?	18µM*	-6%
O=C(NCc1cccnc1)c1cc(C2CCCN(C(=O)c3cccs3)C2)on1 (centres undefined)	/	/	/	?	?	2%
COc1cc(C)c(-c2[nH]ncc2-c2csc(C)n2)c(O)c1	-13%	1%	0%	?	4%	30µM*
CN(C1=C(N2CCCCC2)C(=O)c2ccccc2C1=O)c1ccccc1	5%	2%	13%	15µM*	21µM*	-8%
Cc1ccsc1CCN1C(=O)N(c2ccc(F)cc2)C(=O)C1CC(=O)Nc1ccccc1 (centres undefined)	8%	-2%	-4%	?	23µM*	/
O=C(C=Cc1cccnc1)c1ccccc1	?	/	/	5.8µM*	5.8µM*	-9%
CN(C)c1ccc(C(CNC(=O)c2ccccc2Br)c2c[nH]c3ccccc23)cc1 (centres undefined)	-9%	-6%	-3%	-21%	-12%	4%
CCCc1nn2c(=O)cc(COC(=O)c3ccccc3NC(=O)c3ccc(Cl)cc3)nc2s1	6%	17%	4%	-23%	?	/
Cc1ccc(-c2cc3cccc[n+]3cc2-c2ccc(C)cc2)cc1	-1%	2%	11%	0.65µM*	1.2µM*	?
CCc1nnc(NS(=O)(=O)c2ccc(NC(=S)NC(=O)/C=C/c3ccc(C(C)C)cc3)cc2)s1	-9%	-27%	-10%	-21%	-22%	21µM*
Cc1ccc(NC(=O)CNC(=O)Cn2cnc3sc(C)c(C)c3c2=O)cc1F	-4%	4%	2%	?	-29%	?
CSC1=C(C#N)C(c2ccc(C(C)C)cc2)CC(=O)N1 (centres undefined)	3%	-11%	0%	-27%	?	-3%
COc1ccc(COC(=O)C2CCN(C(=O)c3ccc(Cl)cc3)CC2)cc1F	-13%	-2%	-5%	?	?	-4%
COc1ccccc1C1CC(c2ccco2)=NN1S(C)(=O)=O (centres undefined)	?	-3%	-1%	21µM*	?	?
COc1ccc(CNC(=O)CC2C[C@H](C(=O)N3CCOCC3)[C@@]3(CCC4CCCC4)c4[nH]c5ccccc5c4CCN3C2=O)cc1OC (some centres undefined)	-25%	-9%	3%	?	23µM*	-18%
C#CCn1cc(/C=C2\NC(=O)NC2=O)c2ccccc21	4%	-2%	/	?	?	-12%
CCN(CC)c1ccc(/C=N/NC(=O)c2ccc(O)cc2)cc1	1%	-19%	11%	/	/	/
COc1ccc(C(=O)CCS(=O)(=O)c2ccc(C)cc2)cc1	?	?	0%	2.6µM*	2.3µM*	11µM*
CCc1cccc(NC(=O)Nc2csc3c2CCCC3)c1	-13%	-5%	1%	21µM*	23µM*	/
SMILES	VDR inhibitor	KAT2A inh	TDP1 block	TDP1 cell CPT	DT40 TDP1 no CPT	PLK1 PBD inh
CC(=O)c1cccc(OCC(=O)N(C)CC(=O)Nc2ccc(F)cc2)c1	-26%	-11%	-1%	-19%	2%	30µM*
COc1ccc(CCNC(=O)c2csc3c2CCCCC3)c(OC)c1	1%	-11%	-1%	?	?	/
CCOc1ccccc1C(=O)N(Cc1ccc(C)o1)C1CCS(=O)(=O)C1 (centres undefined)	?	-1%	8%	?	?	19µM*
CCC(c1nnnn1CCOC)N(Cc1cc2cc(C)c(C)cc2[nH]c1=O)CC1CCCO1 (centres undefined)	-17%	-2%	6%	-16%	?	-1%
C=C1C2=C(C(=O)N1OC)[C@@H](O)[C@@](C)(O)[C@@H](CCCCC)O2	/	/	/	15µM*	13µM*	-11%
O=C(/C=C/C#Cc1cccc(NS(=O)(=O)c2ccccc2)c1)NO	-18%	14%	19%	/	/	/
COc1ccc(S(=O)(=O)NCc2cc(=O)n(C)c(=O)n2C)cc1F	19%	-3%	4%	-16%	4%	-9%
COc1ccc(CCNC(=O)C2CC3Cn4c(nc5cc(Cl)c(Cl)cc54)C3N2C)cc1 (centres undefined)	3%	1%	0%	21µM*	?	-1%
COC(=O)c1cc2sccc2n1Cc1ccc(F)cc1	10%	-6%	-3%	-21%	-8%	/
COc1cc(-c2nc(-c3ccc4c(c3)-c3ccccc3S4(=O)=O)c(-c3ccccc3)[nH]2)cc(OC)c1O	-6%	-4%	8%	6.5µM*	16µM*	2%
Cc1ccc(S(=O)(=O)N/N=C\c2ccc([N+](=O)[O-])o2)cc1C	-13%	-24%	5%	18µM*	?	-12%
CN(Cc1ccccc1)S(=O)(=O)c1cccs1	15%	-1%	7%	-28%	-24%	-2%
COc1ccccc1N1CCN(C(=O)c2cc(-c3ccc(C)c(F)c3)on2)CC1	5%	-1%	6%	?	?	/
COc1ccccc1C1=NOC(C)(c2nnc(Cc3ccccc3)o2)C1 (centres undefined)	-6%	?	/	-4%	-9%	-1%
CC(=O)Nc1ccc(Nc2ccc([N+](=O)[O-])cn2)cc1	-7%	-4%	/	?	9.2µM*	-4%
O=C(NCCc1ccccc1)c1ccc(CSc2nc3ccncc3n2Cc2ccccc2)cc1	11%	-7%	3%	4.6µM*	?	/
CO/N=C/c1ccc(N2CCN(C(=O)c3cccc(C(F)(F)F)c3)CC2)c([N+](=O)[O-])c1	9%	-21%	12%	15µM*	21µM*	-1%
O=C(CC1OC(=O)c2ccccc21)Nc1cc(Cl)ccc1N1CCCC1 (centres undefined)	1%	-10%	-4%	-3%	-22%	-2%
CCc1cccc(NC(=O)CN(c2ccc(C)cc2)S(=O)(=O)c2cccs2)c1	-19%	-12%	-2%	?	16µM*	/
CC(NC(=O)c1cccnc1)C(c1cccs1)N1CCN(c2ccccc2F)CC1 (centres undefined)	25%	-12%	-2%	23µM*	?	3%

Source: PubChem BioAssay (National Center for Advancing Translational Sciences (NCATS))
